This note sets out measurements from PubChem BioAssay.

Assay [1] in a line: anti-His antibody binders, primary screen, artefact control for SMM control protein annotation, biochemical, small-molecule microarray, 635 nm fluorescence (AID 1128).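 Further: score merges feature fluorescence with signal-to-noise for each printed compound spot.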 The settings on record: anti-His Alexa647 antibody binding, higher = more signal.
Assay [2] concerns Human papillomavirus type 1a E7 protein (residues 1-88). Kind of assay: HPV1a E7 small-molecule binders, primary screen, biochemical, small-molecule microarray, residues 1-88, 635 nm (AID 1129). The conditions noted are these: small-molecule microarray binding, fluorescence 635 nm; higher = more signal.
Assay [3] concerns the target Focal adhesion kinase 1 (Homo sapiens) (UniProt Q05397). Kind of assay: small-molecule microarray binders of FAK, primary screen, biochemical, 635/667 nm fluorescence, BSA, DTT (AID 1130).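 Further: composite of spot emission at 667 nm and signal to noise over triplicate slides.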 The settings on record: PTK2 binding, 635 nm fluorescence, higher = more signal.
For assay [4], the system named is Fibrinogen (Alexa647-labelled). Kind of assay: fibrinogen binders on compound microarrays, profiling panel, artefact control for SMM control-protein annotation, biochemical, small-molecule microarray, 635/667 nm fluorescence (AID 1131).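 Further: z-score merges 667 nm fluorescence with per-spot signal-to-noise over triplicate slides.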 The settings on record: fibrinogen-A647 binding fluorescence, higher = more signal.
Assay [5] concerns the target Follistatin (Homo sapiens) (UniProt P19883). As to the kind of experiment: follistatin binders on small-molecule microarrays, primary screen, biochemical, small-molecule microarray, 635/667 nm fluorescence (AID 1132). The settings on record: FST binding, 635 nm fluorescence, higher = more signal.
Assay [6] deals with Fibroblast growth factor 2 (Homo sapiens) (UniProt P09038). Kind of assay: FGF2 binders on small-molecule microarrays, primary screen, biochemical, small-molecule microarray, 635/667 nm fluorescence (AID 1133). The settings on record: small-molecule microarray binding, FGF2, fluorescence 635/667; higher = more signal.
Chain of Fibroblast growth factor 2 (Homo sapiens) (P09038 whole entry, looked up): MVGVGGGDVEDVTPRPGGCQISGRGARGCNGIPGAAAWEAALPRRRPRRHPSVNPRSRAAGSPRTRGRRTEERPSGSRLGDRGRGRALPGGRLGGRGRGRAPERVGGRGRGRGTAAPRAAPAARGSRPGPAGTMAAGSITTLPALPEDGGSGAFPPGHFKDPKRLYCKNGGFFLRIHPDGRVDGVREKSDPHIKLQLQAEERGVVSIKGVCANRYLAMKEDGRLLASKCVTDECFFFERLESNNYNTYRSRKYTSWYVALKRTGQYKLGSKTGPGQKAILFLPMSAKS
Assay [7] in a line: mitochondrial membrane potential change in A549 cells, profiling panel, cell-based, JC-1 fluorescence, basal, 24 h, 100 nL (AID 1138).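 Further: A549 lung adenocarcinoma cells under basal conditions with no added stimulus; test concentration not given here.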 The settings on record: higher = more signal.
Assay [8] deals with Lefty1. Kind of assay: Lefty1 binders on small-molecule microarrays, primary screen, biochemical, small-molecule microarray, 635/667 nm fluorescence (AID 1139). The settings on record: small-molecule microarray binding, fluorescence 635/667; higher = more signal.
The test system of assay [9] is wheat germ agglutinin (Triticum aestivum), Alexa647-labelled. As to the kind of experiment: wheat germ agglutinin binders on compound microarrays, profiling panel, artefact control for SMM control-protein annotation, biochemical, small-molecule microarray, 635/667 nm fluorescence (AID 1140).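 Further: score merges 667 nm feature emission with signal to noise over triplicate slides.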 The settings on record: WGA-A647 binding, 635 nm fluorescence, higher = more signal.

The target of assay [10] is Luciferin 4-monooxygenase (Photinus pyralis) (UniProt P08659). As to the kind of experiment: firefly luciferase enzyme inhibitors, primary screen, biochemical, luminescence, purified enzyme, 2006 set (AID 1141).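 Further: cell-free assay with purified firefly luciferase at 100 ng per well in PBS; test concentration not given here.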 The conditions noted are these: SteadyGlo luminescence, 30 min, higher = more signal, called active from +8 up or from −8 down.
Chain of Luciferin 4-monooxygenase (Photinus pyralis) (P08659 whole entry, looked up): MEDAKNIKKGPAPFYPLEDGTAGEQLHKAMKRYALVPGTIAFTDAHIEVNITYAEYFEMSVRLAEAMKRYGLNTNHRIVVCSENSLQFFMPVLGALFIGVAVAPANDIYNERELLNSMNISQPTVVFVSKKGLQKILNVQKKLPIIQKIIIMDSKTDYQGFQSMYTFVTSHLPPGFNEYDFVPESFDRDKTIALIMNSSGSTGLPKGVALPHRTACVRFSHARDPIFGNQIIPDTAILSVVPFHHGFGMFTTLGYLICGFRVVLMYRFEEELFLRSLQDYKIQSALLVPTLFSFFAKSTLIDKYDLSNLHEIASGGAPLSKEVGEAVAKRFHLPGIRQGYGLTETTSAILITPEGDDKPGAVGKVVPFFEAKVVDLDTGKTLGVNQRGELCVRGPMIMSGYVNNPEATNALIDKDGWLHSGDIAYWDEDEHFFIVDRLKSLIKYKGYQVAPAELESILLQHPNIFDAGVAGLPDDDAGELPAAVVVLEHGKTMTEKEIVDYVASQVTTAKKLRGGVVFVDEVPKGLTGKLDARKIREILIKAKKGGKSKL
Assay [11] concerns Wnt5a (protein binding on small-molecule microarray). Kind of assay: Wnt5a binders on small-molecule microarray, primary screen, biophysical, 635/667 nm fluorescence (AID 1142).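 Further: fluorescence read at 667 nm with signal to noise per printed feature.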 The settings on record: 635 nm fluorescence, higher = more signal.
A short description of assay [12]: cell viability in Huh7 cells, primary screen, cytotoxicity control for HCV replication inhibitor project, CellTiter-Glo luminescence, basal, 48 h (AID 1143).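 Further: Huh7 hepatoma cells carrying a hepatitis C replication reporter with no stimulus; test concentration not given here.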 The conditions noted are these: Huh7 HCV replicon, higher = more signal, called active from +8 up or from −8 down.
Assay [13] is described as follows: P. aeruginosa biofilm formation inhibitors, primary screen, PAO1 strain, BacTiter-Glo luminescence, LB-PBS (AID 1144). The settings on record: 12 h, higher = more signal.
Assay [14] can be described thus: CREB reporter modulators without forskolin, primary screen, cell-based, PC12, CRE-LacZ reporter, unstimulated (AID 1145). The conditions noted are these: no forskolin, luminescence, 4.5 h, higher = more signal, called active from +8 up or from −8 down.
The nature of assay [15]: CREB reporter modulators under forskolin, primary screen, cell-based, PC12, CRE-LacZ reporter, forskolin-stimulated (AID 1146).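 Further: PC12 cells with 6xCRE LacZ reporter stimulated by forskolin 10 µM; beta-galactosidase reporter signal reflecting CREB driven transcription.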 The settings on record: luminescence, 4.5 h, higher = more signal, called active from +8 up or from −8 down.
Assay [16] has as its target Streptavidin (Streptomyces avidinii) (UniProt P22629). As to the kind of experiment: streptavidin binders on small-molecule microarray, primary screen, artefact control for SMM compound annotation, biophysical, 635/667 nm fluorescence (AID 1147).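 Further: signal reflects streptavidin binding to arrayed compounds as a control protein.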 The settings on record: streptavidin binding, higher = more signal.
The nature of assay [17]: small-molecule binders of probe aInhba, primary screen, biochemical, small-molecule microarray, 635/667 nm fluorescence (AID 1148).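 Further: score merges 667nm spot fluorescence with signal-to-noise for antibody binding to printed compounds.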 The settings on record: higher = more signal.
Assay [18] concerns the target Torsin-1A (Homo sapiens) (UniProt O14656). As to the kind of experiment: torsin A binders from cell lysate, primary screen, small-molecule microarray, wild-type, 635/667 nm (AID 1149). The settings on record: COS7 hTOR1A-WT lysate, 635 nm fluorescence, higher = more signal.
Assay [19] shares this target. Kind of assay: small-molecule binders of mutant TOR1A in lysate, primary screen, cell lysate, small-molecule microarray, COS7 lysate, 635/667 nm fluorescence (AID 1150).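 Further: score pools 667 nm emission and signal to noise measuring lysate protein binding.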 The settings on record: COS7 hTOR1A mutant lysate, 635 nm fluorescence, higher = more signal.
Assay [20] has as its system Sonic hedgehog protein (Shh). Kind of assay: small-molecule binders of Shh protein, primary screen, biochemical, small-molecule microarray, 635/667 nm fluorescence (AID 1151).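 Further: Shh protein binding to compounds spotted on small-molecule microarray slides; score combines spot fluorescence intensity with signal-to-noise across triplicate slides.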 The settings on record: small-molecule microarray binding, 635 nm fluorescence; higher = more signal.

Calls of active or inactive are those of the source. Unless noted, how the calls were made is not given here.

Chain of Streptavidin (Streptomyces avidinii) (P22629 whole entry, looked up): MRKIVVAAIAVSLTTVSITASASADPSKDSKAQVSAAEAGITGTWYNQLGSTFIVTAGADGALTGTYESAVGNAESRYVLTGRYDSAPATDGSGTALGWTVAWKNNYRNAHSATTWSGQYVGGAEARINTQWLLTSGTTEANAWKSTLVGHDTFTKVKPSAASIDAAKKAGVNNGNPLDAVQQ
Chain of Torsin-1A (Homo sapiens) (O14656 whole entry, looked up): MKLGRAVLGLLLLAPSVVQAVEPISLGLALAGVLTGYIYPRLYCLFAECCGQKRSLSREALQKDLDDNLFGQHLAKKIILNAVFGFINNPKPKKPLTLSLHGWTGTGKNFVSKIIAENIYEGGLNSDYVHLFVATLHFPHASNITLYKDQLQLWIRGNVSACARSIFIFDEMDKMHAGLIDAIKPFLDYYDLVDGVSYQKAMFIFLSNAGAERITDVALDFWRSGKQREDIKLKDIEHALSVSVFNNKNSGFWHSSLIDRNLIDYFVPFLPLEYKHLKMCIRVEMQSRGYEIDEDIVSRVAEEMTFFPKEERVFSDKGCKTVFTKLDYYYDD
Chain of Focal adhesion kinase 1 (Homo sapiens) (Q05397 whole entry, looked up): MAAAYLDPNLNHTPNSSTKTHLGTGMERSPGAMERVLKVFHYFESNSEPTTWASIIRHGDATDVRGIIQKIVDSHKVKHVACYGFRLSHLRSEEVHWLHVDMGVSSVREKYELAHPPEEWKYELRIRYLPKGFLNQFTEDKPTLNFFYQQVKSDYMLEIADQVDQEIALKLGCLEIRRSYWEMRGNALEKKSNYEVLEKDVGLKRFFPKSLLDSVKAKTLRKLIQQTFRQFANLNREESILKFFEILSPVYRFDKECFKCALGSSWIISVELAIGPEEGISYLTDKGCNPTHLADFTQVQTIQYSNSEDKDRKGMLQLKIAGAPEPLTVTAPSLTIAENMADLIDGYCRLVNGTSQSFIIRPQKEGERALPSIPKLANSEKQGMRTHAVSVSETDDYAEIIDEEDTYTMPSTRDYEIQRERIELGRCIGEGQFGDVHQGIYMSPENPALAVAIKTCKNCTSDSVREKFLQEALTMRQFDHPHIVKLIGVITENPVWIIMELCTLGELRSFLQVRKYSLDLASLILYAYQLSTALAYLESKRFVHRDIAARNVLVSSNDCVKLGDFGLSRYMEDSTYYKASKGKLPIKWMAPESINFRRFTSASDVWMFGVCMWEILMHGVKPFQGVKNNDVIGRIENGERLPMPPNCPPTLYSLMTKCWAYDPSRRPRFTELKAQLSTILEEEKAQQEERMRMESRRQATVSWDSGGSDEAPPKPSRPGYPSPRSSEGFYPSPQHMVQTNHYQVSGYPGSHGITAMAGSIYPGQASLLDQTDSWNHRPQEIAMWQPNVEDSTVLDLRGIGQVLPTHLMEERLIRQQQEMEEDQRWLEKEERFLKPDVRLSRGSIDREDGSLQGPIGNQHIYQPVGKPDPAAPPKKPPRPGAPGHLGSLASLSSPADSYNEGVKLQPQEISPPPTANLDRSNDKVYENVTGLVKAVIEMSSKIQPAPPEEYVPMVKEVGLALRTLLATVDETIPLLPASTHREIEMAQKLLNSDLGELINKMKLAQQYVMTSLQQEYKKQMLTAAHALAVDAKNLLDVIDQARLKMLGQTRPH
Chain of Follistatin (Homo sapiens) (P19883 whole entry, looked up): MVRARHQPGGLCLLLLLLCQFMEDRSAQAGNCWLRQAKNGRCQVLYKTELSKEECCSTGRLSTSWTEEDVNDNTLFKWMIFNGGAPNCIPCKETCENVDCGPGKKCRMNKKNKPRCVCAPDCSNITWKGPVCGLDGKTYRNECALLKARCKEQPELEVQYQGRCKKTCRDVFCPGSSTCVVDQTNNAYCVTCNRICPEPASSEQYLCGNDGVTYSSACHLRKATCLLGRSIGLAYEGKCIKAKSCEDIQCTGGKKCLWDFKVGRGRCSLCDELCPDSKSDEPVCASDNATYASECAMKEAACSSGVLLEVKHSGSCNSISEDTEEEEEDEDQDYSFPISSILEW

Turning to `C=CCC(OC(C)=O)[C@@H]1[C@@H](N(Cc2ccc(-c3cccc(C(F)(F)F)c3)o2)C(=O)c2cccc3ccccc23)c2cc(OCCCO)ccc2N1C(=O)Cc1ccc2ccccc2c1` (stereo not given in full), the composite z-score was 0.383 in assay [1]; -0.688 in assay [2]; 0.172 in [3]; 0.702 in assay [4]; 0.37 in [5]; -0.129 in assay [6]. Besides, the composite z-score in [8] was -0.0051; in [9], 0.178; in assay [11], -0.078; in assay [16], -0.253; in [17], 0.374; in assay [18], 1.34. The composite z-score in assay [19] is -0.361; in [20] it was 0.248. Also, the z-score is -0.65 in [7]; 0.335 (inactive) in [10]; -0.952 (inactive) in assay [12]; 0.318 (inactive) in assay [13]; 0.307 (inactive) in [14]; 0.848 (inactive) in assay [15].

`CS(=O)(=O)CCOC(=O)C1=CC(CCCO)=CC(c2ccc(CN3CCCC3)cc2)N(Cc2cccc(OC(F)(F)F)c2)C=C1C(=O)OCCS(C)(=O)=O` (stereo not given): the composite z-score in assay [1] was determined as 1.26; in [2], 1.09; in assay [3] it was 0.366; in assay [4] it was 0.675; in assay [5], 0.962; in assay [6] it was 0.964. For the same compound, the composite z-score in [8] amounted to 0.889; in assay [9] it was 0.404; in [11] it was 0.531; in [16], 0.812; in assay [17] it was 0.259; in [18], 0.907. Further, the composite z-score in [19] came out at 1.33; in assay [20] it was 0.798. For the same compound, the z-score is 3.17 in [7]; -2.68 (inactive) in assay [10]; -1.42 (inactive) in [12]; 4.41 (inactive) in assay [13]; 4.56 (inactive) in assay [14]; -0.0478 (inactive) in assay [15].

Take `C=C[C@H](C)[C@@H](OC(=O)Nc1ccc(SC)cc1)c1ccc(O)c2ccccc12`: the composite z-score came out at 3.14 in assay [1]; 1.24 in [2]; 0.183 in assay [3]; 0.294 in assay [4]; 1.37 in assay [5]; 1.54 in assay [6]. Besides, the composite z-score is 1.1 in assay [8]; 0.108 in assay [9]; 0.64 in [11]; 1.26 in [16]; -0.0375 in assay [17]; 0.163 in assay [18]. For the same compound, the composite z-score turned out to be 0.165 in assay [19] and 1.76 in [20]. The z-score was -1.7 in assay [7]; -2.61 (inactive) in assay [10]; -1.08 (inactive) in [12]; -0.492 (inactive) in assay [13]; -0.505 (inactive) in assay [14]; 1.69 (inactive) in [15].

Take `O=C1[C@H]2C=C(Br)[C@H](C[C@@H]2OCCCCCCO)[C@@]12CO2`: the composite z-score was -0.847 in assay [1]; -1.57 in assay [2]; -0.191 in [3]; -1.94 in assay [4]; -0.266 in assay [5]; 0.263 in [6]. For the same compound, the composite z-score in assay [8] is -0.406; in assay [9], -2.03; in [11], 0.255; in assay [16] it was -0.29; in assay [17] it was -0.024; in assay [18] it was 0.36. Further, the figures for the composite z-score in [19] and in assay [20] were 0.12 and 0.129, respectively. For the same compound, the z-score in [7] is -0.363; in assay [10], 0.364 (inactive); in assay [12], 0.993 (inactive); in [13], 0.41 (inactive); in assay [14] it was 0.577 (inactive); in [15] it was 1.71 (inactive).

For `CC(c1ccccc1)C(O)C1C=CC2C(=O)N(C)C(=O)C2N1NC(=O)OC(C)(C)C` (stereo not given), the composite z-score in assay [1] is 0.79; in assay [2], 1.21; in [3], 0.235; in [4] it was 1.03; in assay [5], 0.696; in [6], 0.0621. Besides, the composite z-score in [8] was -0.271; in assay [9] it was 0.939; in assay [11], 0.472; in assay [16], 2.15; in assay [17], 0.19; in [18], 0.516. Moreover, the composite z-score in assay [19] was 1.13; in assay [20], -0.656. For the same compound, the z-score in assay [7] is -0.422; in assay [10], -0.934 (inactive); in assay [12], 0.834 (inactive); in assay [13] it was 0.059 (inactive); in assay [14], 0.622 (inactive); in assay [15], -0.434 (inactive).
